# Sampled rows, rich in hits. Any-hit rate of the full collection: about 1.2%.
# EPAC2 antag – qHTS for Antagonist of cAMP-regulated guanine nucleotide exchange factor 2 (EPAC2): primary screen; Rap guanine nucleotide exchange factor 4 (Homo sapiens), Q8WZA2; EPAC2 GEF exchange of Rap1B-BODIPY-GDP, fluorescence; Potency, µM (top dose mostly 114 µM), without a hit: at the highest dose activity, negative = inhibition, most hits filed as inhibitors; 360,000 tested, 0.18% active; also: % is scaled to controls: 0 for no effect and ±100 for the full control effect; nearly all actives have a fitted effect of over 45% in size
# EPAC1 antag – qHTS for Antagonist of cAMP-regulated guanine nucleotide exchange factor 3 (EPAC1): primary screen. Rap guanine nucleotide exchange factor 3 (Homo sapiens), O95398. EPAC1 GEF assay, Rap1b-BODIPY-GDP exchange fluorescence. Potency, µM (titrated, usually from 115 µM), inactives show top-dose activity change, negative = inhibition, usual class: inhibitors. 360,000 tested, 0.14% active. AID 720709, 2013;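 also: plate controls were vehicle for no effect and positive control for full effect; nearly all actives have a fitted effect of over 50% in size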
# VDR inh – Inhibitors of the vitamin D receptor (VDR): qHTS | Vitamin D3 receptor (Homo sapiens), P11473 | VDR-SRC2-3 peptide fluorescence polarization, 2 h | Potency, µM, inactives show max response, negative = inhibition, usual class: inhibitors | 400,000 tested, 0.93% active; also: % is scaled to controls: 0 for no effect and ±100 for the full control effect
#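 Two reagent solutions held at 4 deg C in the dark were dispensed, compounds pinned at 23 nl, and the mixture incubated 2 h at room temperature. Read-out: fluorescence polarization of VDR–SRC2-3 peptide binding.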
# EPAC2 ag – qHTS for Agonist of cAMP-regulated guanine nucleotide exchange factor 4 (EPAC2): primary screen | Rap guanine nucleotide exchange factor 4 (Homo sapiens), Q8WZA2 | 360,000 tested, 0.079% active | Potency, µM (titrated, usually from 154 µM), without a hit: at the highest dose activation, usual class: activators | EPAC2 activation, biochemical qHTS; response scale: 100% = 6.5 mM cAMP response; also: nearly all actives have a fitted effect of over 50% in size
#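 EPAC2 (100 nM) mixed with Rap1B loaded with BODIPY-GDP (250 nM) plus 50 uM unlabeled GDP; compounds pinned in, 5 min RT, then read every 5 min for 30 min (ex 480, em 540 nm). Normalized to cAMP control.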
# EPAC1 agonist – qHTS for Agonist of cAMP-regulated guanine nucleotide exchange factor 3 (EPAC1): primary screen | EPAC1 agonist qHTS, biochemical assay; response scale: 100% = response to 6.5 mM cAMP | Potency, µM (series often up to 154 µM), for inactives: at the top dose activation, actives largely listed as activators | 360,000 tested, 0.073% active; also: nearly all actives have a fitted effect of over 60% in size
#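 Compounds were pinned as a concentration titration into mixtures of EPAC1 (100 nM), BODIPY-GDP-loaded Rap1B (250 nM) and GDP (50 uM). After 5 min at room temperature, fluorescence was followed for 30 min; activity was scaled to 6.5 mM cAMP.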
# USP1-UAF1 inh – Inhibitors of USP1/UAF1: Primary Screen; Ubiquitin carboxyl-terminal hydrolase 1 (Homo sapiens), O94782; recombinant USP1/UAF1, Ub-Rhodamine cleavage fluorescence; Potency, µM (top dose mostly 57.1 µM), for inactives: at the highest dose activity change, negative = inhibition, hits mostly inhibitors; 390,000 tested, 0.23% active; AID 743255, 2014; also: % is scaled to controls: 0 for no effect and ±100 for the full control effect; nearly all actives have a fitted effect of over 60% in size
# Target sequence (O94782 whole entry, looked up): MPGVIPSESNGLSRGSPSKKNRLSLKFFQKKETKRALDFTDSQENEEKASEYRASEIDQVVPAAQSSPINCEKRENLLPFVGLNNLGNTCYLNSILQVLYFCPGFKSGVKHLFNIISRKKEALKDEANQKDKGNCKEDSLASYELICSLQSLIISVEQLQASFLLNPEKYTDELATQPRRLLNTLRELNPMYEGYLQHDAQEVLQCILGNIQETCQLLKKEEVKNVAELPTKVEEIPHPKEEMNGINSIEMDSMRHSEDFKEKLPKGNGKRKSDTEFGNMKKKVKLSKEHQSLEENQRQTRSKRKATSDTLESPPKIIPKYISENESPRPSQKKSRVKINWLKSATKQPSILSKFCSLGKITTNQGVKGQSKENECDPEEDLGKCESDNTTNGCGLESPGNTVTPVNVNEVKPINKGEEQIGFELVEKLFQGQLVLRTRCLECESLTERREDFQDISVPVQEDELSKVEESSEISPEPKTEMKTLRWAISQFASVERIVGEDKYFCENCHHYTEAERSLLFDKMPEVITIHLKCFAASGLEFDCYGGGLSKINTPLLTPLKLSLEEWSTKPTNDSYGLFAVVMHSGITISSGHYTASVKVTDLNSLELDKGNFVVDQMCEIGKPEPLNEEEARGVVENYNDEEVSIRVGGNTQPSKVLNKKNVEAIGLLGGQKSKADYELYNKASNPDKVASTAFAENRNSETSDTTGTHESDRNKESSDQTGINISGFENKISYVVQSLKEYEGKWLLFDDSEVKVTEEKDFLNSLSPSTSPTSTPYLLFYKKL
#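 Step one: compound is pinned into 1nM USP1/UAF1 in HEPES pH 7.8 buffer with TCEP. Step two: 15 min room-temperature incubation. Step three: Ub-Rho (150nM final) starts cleavage, tracked by fluorescence over six one-minute reads.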
# Numbers without * were called inactive; i = inactive; ? = inconclusive; . = no result given; ! = not active in a repeat. Calls follow the shape of the dose curve; as a rule, active = well fitted curve in the direction sought with a large enough effect; inconclusive = small, poorly fitted or top-dose-only effect, or another doubt; inactive = no such curve, though single readings can be large; an effect the other way counts as inactive or inconclusive. Potency is read from the fitted curve at half-maximal effect.
SMILES,EPAC2 antag,EPAC1 antag,VDR inh,EPAC2 ag,EPAC1 agonist,USP1-UAF1 inh
c1ccc(CNc2nc(-c3cccnc3)nc3ccccc23)cc1,-11.5%,-1.5%,17.8µM*!,20.8%,15.7%,-24.3%
Cn1nc(-c2ccccc2)c2nc3ccccc3nc21,291.3%,9.7%,-0.8%,100µM*,9.5%,?
O=C(N/N=C/c1ccc(Cl)cc1Cl)c1ccncc1,-4.8%,-24.2%,9.3%,3.6%,16.4%,-20.8%
CC1=C(CCC(=O)O)c2cc3nc(cc4[nH]c(cc5[nH]c(cc1n2)c(C)c5C(C)O)c(C)c4C(C)O)C(C)=C3CCC(=O)O (stereo unspecified),.,.,17.8µM*,.,.,.
CCOC(=O)CSc1nnc(NCC(=O)OC)c(=O)[nH]1,3.4%,0.0%,39.8µM*,2.4%,0.0%,-15.9%
Cc1ccc([C@@H]2CC=C(C(=O)O)[C@H](c3ccc(C(C)(C)C)cc3)N2S(=O)(=O)c2ccc(C)cc2)cc1,?,28.2µM*,-5.6%,-14.2%,-24.3%,?
COc1ccccc1NS(=O)(=O)c1cc(NC(=O)c2sccc2C)ccc1N1CCOCC1,-14.6%,-4.2%,-11.7%,11.7%,1.1%,0.1%
Cc1ccc([C@H]2C(C(=O)O)=CC[C@@H](c3cccs3)N2S(=O)(=O)c2ccc(C)cc2)cc1,-29.6%,-14.1%,-3.9%,4.4%,-3.8%,-12.8%
COc1ccc(C2(CNC(=O)C(=O)Nc3ccc(C)c(Cl)c3)CCCC2)cc1OC,.,.,-2.8%,.,.,-10.1%
COc1ccc(C(c2c(O)ccc3ccccc23)N2CCOCC2)c(OC)c1 (stereo unspecified),-4.8%,1.5%,70.8µM*,8.0%,18.3%,-19.4%
CCOC(=O)N1CCc2c(sc(NC(=O)c3ccc(S(=O)(=O)N4CCCC4)cc3)c2C#N)C1,-0.9%,-8.6%,?,4.8%,-3.3%,-35.6%
Cn1cc(/C=C2\SC(=S)N(NC(=O)c3ccccc3Cl)C2=O)c2ccccc21,22.5%,67.9%,-7.2%,?,100µM*,?
CN(Cc1ccco1)c1ncncc1-c1ccccc1C(F)(F)F,.,.,50.1µM*,.,.,.
Cc1ccc([N+](=O)[O-])cc1N=C1C(=O)Nc2ccccc21,11.5%,-2.5%,25.1µM*,2.7%,-1.6%,-16.2%
c1coc(CSSCc2ccco2)c1,2.9%,?,22.4µM*,-1.0%,-3.8%,-22.3%
CCOC(=O)c1c(NC(=O)C2c3ccccc3Oc3ccccc32)sc(C(=O)N(CC)CC)c1C,-8.1%,4.7%,70.8µM*,7.4%,10.3%,-13.0%
CCSC[C@H](NC(=O)[C@H](C)NC(=O)[C@@H](N)Cc1ccc(O)cc1)C(=O)N[C@@H](CC(=O)O)C(=O)N[C@H](C(=O)N[C@@H](C)C(=O)N[C@H](C(=O)N[C@@H](CSCC)C(=O)N[C@H](C(=O)N[C@H](C(=O)N[C@@H](Cc1cnc[nH]1)C(=O)N[C@@H](CCCNC(=N)N)C(=O)N[C@@H](CC(C)C)C(=O)N[C@@H](C)C(=O)NCC(=O)N[C@@H](CC(C)C)C(=O)N[C@@H](CC(C)C)C(=O)N[C@@H](CO)C(=O)N[C@@H](CCCNC(=N)N)C(=O)N[C@@H](CO)C(=O)NCC(=O)NCC(=O)N[C@H](C(=O)N[C@H](C(=O)N[C@@H](CCCCN)C(=O)N[C@@H](CC(N)=O)C(=O)N[C@@H](CC(N)=O)C(=O)N[C@@H](Cc1ccccc1)C(=O)N[C@H](C(=O)N1CCC[C@H]1C(=O)N[C@H](C(=O)N[C@@H](CC(N)=O)C(=O)N[C@H](C(=O)NCC(=O)N[C@@H](CO)C(=O)N[C@@H](CCCCN)C(=O)N[C@@H](C)C(=O)N[C@@H](Cc1ccccc1)C(N)=O)C(C)C)[C@@H](C)O)C(C)C)C(C)C)C(C)C)[C@@H](C)O)C(C)C)[C@@H](C)O)[C@@H](C)O,.,.,6.8%,.,.,.
CCN(CC)c1ccc(N=Cc2ccc(N(CC)CC)cc2O)cc1,13.1%,-9.7%,50.1µM*,?,10.3%,?
CCOC(=O)C1=C(C)NC(C)=C(C(=O)OCC)C1C(=O)O,3.7%,8.2%,5.5%,-0.5%,-5.3%,-21.6%
CC1=CC(=O)c2ccccc2C1=O,3.9%,?,3.55µM*!,-0.3%,-18.2%,?
O=C(O)CCn1cc(/C=C/C(=O)c2ccc(Cl)cc2)c(-c2ccc(Br)cc2)n1,-4.2%,?,39.8µM*,-1.3%,-1.7%,-19.0%
CC(C)N1CCc2c(sc(NC(=O)c3ccc(S(=O)(=O)N4CCc5ccccc54)cc3)c2C(N)=O)C1,44.7µM*,?,9.2%,-26.6%,-12.2%,2.4%
O=c1[nH]c2ccc(Cl)cc2c(-c2ccccc2)c1SC(=S)N1CCOCC1,-4.0%,7.8%,89.1µM*,2.8%,14.4%,-7.5%
CC(C)(C)OC(=O)N1CCC(c2c(C(=O)N3CCN(c4ncccn4)CC3)cnn2-c2ccc(F)cc2)CC1,.,.,10.1%,.,.,5.3%
CC1=CC2C(=O)c3cccc(O)c3C(=O)C2C(O)=C1 (stereo unspecified),.,.,25.1µM*,.,.,.
SMILES,EPAC2 antag,EPAC1 antag,VDR inh,EPAC2 ag,EPAC1 agonist,USP1-UAF1 inh
CN1CCN(C2Cc3ccccc3Sc3ccc(Cl)cc32)CC1 (stereo unspecified),-21.6%,-3.4%,?,14.0%,-0.2%,-25.0%
Cc1ccc(C)c(S(=O)(=O)Nc2ccc(C(=O)NCC(c3ccco3)N(C)C)cc2)c1 (stereo unspecified),6.5%,-10.6%,-21.7%,-5.8%,112µM*,-16.6%
O=C(NCCO)c1ccc2nc(-c3ccco3)c(-c3ccco3)nc2c1,1.9%,?,35.5µM*,-3.1%,-1.3%,31.6µM*
CC(C)(C)C1CCc2c(sc(N)c2C(N)=O)C1 (stereo unspecified),7.1%,-2.4%,79.4µM*,5.6%,-5.4%,-24.4%
Cc1ccc(-c2cc(C(F)(F)F)n3nc(C(=O)Nc4sc5c(c4C#N)CCC(C)C5)cc3n2)cc1 (stereo unspecified),.,.,1.1%,.,.,-23.3%
O=C(CC(c1ccccc1)c1cc(Br)ccc1O)NCC1(c2ccccc2)CCCC1 (stereo unspecified),.,.,-2.0%,.,.,-24.8%
C=C(Nc1ccc(OC)cc1)C(=O)OC,.,.,-0.5%,.,.,.
O=c1[nH]c2ccc(Cl)cc2c(-c2ccccc2)c1N1CCN(CCO)CC1,5.9%,1.3%,-16.3%,-0.7%,2.6%,-19.1%
CCCCCc1c2c(cc(O)c1C(=O)O)OC(=O)c1c(cc(OC)cc1C(=O)CCCC)O2,50.1µM*,50.1µM*,79.4µM*,-6.4%,-10.6%,?
CC(C)=CC(=O)Oc1ccc(C(=O)N(C)c2ccccc2I)cc1,.,.,-22.4%,.,.,.
O=S(=O)(c1ccccc1)N1CCN(c2nc(-c3ccc(F)cc3)nc3cc(Cl)ccc23)CC1,.,.,-19.5%,.,.,.
COc1cccc2cc(/C(=N/O)c3ccccc3)oc12,50.1µM*,-18.9%,6.6%,22.9%,6.0%,0.4%
Cc1ccccc1-c1cncnc1N(C)Cc1ccco1,.,.,39.8µM*,.,.,.

# Assay outcomes as filed in PubChem BioAssay.
